Reference: ChEMBL document CHEMBL4513216, “Probing the Open Global Health Chemical Diversity Library for Multistage-Active Starting Points for Next-Generation Antimalarials” (ACS Infect Dis, 2020)
About 8,600 (12%) of roughly 69,000 compounds showed an effect of 50% or more. The list comes from a sample in which strong results are over-represented; it also holds similar structures and randomly drawn compounds.

test system: Plasmodium berghei; experiment: Screen against P. berghei liver stage (PbLuc), transformed with Luciferase, at 10uM; assay type: functional, HepG2; settings: tested at 10 uM

| SMILES | INHIBITION [%] |
| --- | --- |
| CN(Cc1nccn1CC(F)(F)F)C(=O)c1ccc(F)c(F)c1 | -17.4 |
| N#Cc1ncn(CCC(=O)Nc2cccc(Cl)c2)n1 | 39.5 |
| Cc1ccc(Nc2nccc(C3CCCN(CC(=O)N(C)C)C3)n2)nc1 (stereo not drawn) | 79.6 |
| O=C(CCOc1ccc(F)cc1)N1CCCC1Cn1cccn1 (stereo not drawn) | 30.6 |
| COc1ccc2nc(CNC(=O)c3cc(C(C)C)on3)[nH]c2c1 | 27.5 |
| CNC(=O)[C@H]1C[C@@H]2CN(S(=O)(=O)c3ccc(F)cc3)C[C@@H]2N1C | 35.8 |
| CC(=O)N1CC=C(n2c(=O)[nH]c3ccccc32)CC1 | 21.4 |
| COCC1CC2(CCN(Cc3cccnc3)CC2)CN1c1ncccn1 (stereo not drawn) | 22.2 |
| COc1ccc(C)cc1S(=O)(=O)N[C@H]1CN(C(C)=O)C[C@@H]1C1CC1 | 35.4 |
| CC(C)(C)n1ncc(NCCc2ccccc2C(F)(F)F)c(Cl)c1=O | 76.6 |
| O=C(CSCc1ccccn1)N(Cc1ccsc1)C1CC1 | 36.2 |
| N#Cc1ccc(CN2CCN(Cc3ccncc3Cl)CC2=O)cc1 | 25.7 |
| CC(c1ccccc1)N(C)C(=O)CNCCn1cccn1 (stereo not drawn) | 31.1 |
| Cc1nnc(NC(=O)NCc2ccc(N3CCOCC3)nc2)s1 | -43.6 |
| Cc1ccccc1N1CC(C)N(C(=O)CCn2cccn2)CC1=O (stereo not drawn) | 64.5 |
| CSCc1noc(CNC2CCCC(C)(C)C2)n1 (stereo not drawn) | 16.9 |
| CS(=O)(=O)Cc1ccc(Cl)cc1NCc1ccccc1F | 38 |
| Cc1cc(-c2c(C)c(-c3cnn(C)c3)nc(N)c2C#N)oc1C | 31.6 |
| COc1ccc(C(=O)NS(=O)(=O)c2cncc(Br)c2)c(OC)c1 | 29.4 |
| Cn1cc(S(=O)(=O)Nc2c(F)cccc2N2CCCC2)cn1 | -11.9 |
| Cn1nnc2c1CCN(Cc1ccccc1)C2COCC1CC1 (stereo not drawn) | 33.5 |
| Cc1cc2c(c(-c3c[nH]c(C)n3)c1)OC(CN)C2 (stereo not drawn) | 11.6 |
| O=C(Nc1ccc(F)cc1)N1C[C@@H]2C[C@H](C(=O)N3CCCC3)[C@H](C1)O2 | 7.67 |

| SMILES | INHIBITION [%] |
| --- | --- |
| Cc1nc(N2CCC3(CCCN(CCO)C3=O)C2)c2sccc2n1 (stereo not drawn) | 40.5 |
| Cc1nc(CN2CCN(CC(O)CN3CCOCC3)CC2)oc1C (stereo not drawn) | 4.34 |
| CCOCCNC(=O)c1cc(COc2cncc(Cl)c2)on1 | 29 |
| CN(Cc1ccccn1)C(=O)CNC(=O)N1CCc2ccccc2C1 | 21.2 |
| CC(CNC(=O)c1cnc[nH]1)Oc1ccccc1Br (stereo not drawn) | 57.2 |
| Cc1cc(C2CCN(S(=O)(=O)c3cn(C)cn3)CC2)ccn1 | 17.1 |
| Cc1ccsc1CN1CCn2c(COc3cccnc3)cnc2C1C (stereo not drawn) | 65.7 |
| CCn1cc(C(=O)N2C[C@H]3CC(Oc4ccccc4)C[C@H]3C2)cn1 (stereo partly drawn) | -17.715 |
| COc1cc(C2(C(=O)N3CCN(CC(C)O)CC3)CC2)ccc1C (stereo not drawn) | -17.8 |
| CC(c1ccc2c(c1)OCCO2)N(C)C(=O)c1ccnnc1 (stereo not drawn) | -4.21 |
| COC(=O)[C@H]1CN(C(=O)c2cscn2)C[C@@H]1c1ccc(F)cc1 | 32.8 |
| Cc1cc2nccc(C3CCCN(C(=O)c4cnccn4)C3)n2n1 (stereo not drawn) | 33.2 |
| CC(C)(C)c1cc(NC(=O)CN2CCn3c(nnc3C3CC3)C2)on1 | -3.8 |
| CC(C)C(Sc1cccs1)C(=O)NCc1cccnc1 (stereo not drawn) | 18.4 |
| COc1cccc(C2CC(=O)Nc3c2cnn3C(C)(C)C)c1 (stereo not drawn) | -38.6 |
| O=C(C1CC1)N1CCN(C(=O)C2CC(=O)N(c3ccccc3Br)C2)CC1 (stereo not drawn) | -56.4 |
| Cc1cnn(CC(C)NCc2csc(-c3ncccn3)n2)c1 (stereo not drawn) | -3.2 |
| c1cncc(C[C@H]2[C@H](N3CCOCC3)CCN2Cc2cccs2)c1 | -7.24 |
| Cc1c[nH]nc1C1CCCCN1C(=O)CNS(C)(=O)=O (stereo not drawn) | 48.6 |
| Cc1csc(C(=O)N2CCC(S(C)(=O)=O)CC2)c1 | 43.7 |
| Fc1cnc(N2CCOCC3(CCCN(c4cnccn4)C3)C2)nc1 (stereo not drawn) | -13.7 |
| O=C(NCc1ccco1)[C@@H]1CCO[C@@H]2CCN(c3ccncn3)C[C@H]21 | 10 |
| COC(=O)c1ccn(CC(=O)Nc2nn(CC3CC3)c3ccccc23)n1 | 32.3 |

| SMILES | INHIBITION [%] |
| --- | --- |
| COc1cc(N2CCC3(CCN(Cc4csc(C)n4)C3=O)C2)ncn1 (stereo not drawn) | 90.1 |
| Cc1cnn(CCNCc2nnc(-c3ccc(F)cc3)o2)c1 | -35.7 |
| Cc1ccoc1C(=O)NC1CCN(Cc2cccc3c2OCCO3)CC1 | 52.1 |
| CC(C)(C)NC(=O)COc1ccc(CNCCOc2ccccn2)cc1 | 18.6 |
| CCNC(=O)NC(=O)CN1CCC(c2c[nH]c3ccc(OC)cc23)CC1 | 62.6 |
| CC(c1nc(C2CC2)no1)N1CCN(Cc2noc(C3CC3)n2)CC1 (stereo not drawn) | 51.1 |
| Cn1cc(C(=O)N2CCSc3ccccc32)ccc1=O | 33.8 |
| Cc1nn(C)c(Cl)c1C1CCCN1CC(=O)NC1CCCC1 (stereo not drawn) | 53 |
| CC1CCN(C(=O)CN(Cc2ccco2)C2CC2)CC1 | 37 |
| CC1(C)CC(=O)c2cnc3nc(N4CCOCC4)nc(O)c3c2C1 | -42.5 |
| Cc1cc(C(=O)N2CCCC(n3cncn3)C2)on1 (stereo not drawn) | -23.9 |
| Cn1ncc2ccc(C3CCCN(Cc4ccsc4)C3)nc21 (stereo not drawn) | 33.45 |
| CC(=O)c1cccc(CN2CC(Oc3ccccc3C)C2)c1 | 52 |
| CCOc1ccc2nc(CN3CCOC(CN)C3)ccc2c1 (stereo not drawn) | 24.8 |
| CSc1ccc(NC(=O)Cn2cc(N)cn2)cc1 | -15 |
| CCN(CC)S(=O)(=O)CC(=O)N1CCc2ccc(Cl)cc21 | 26.8 |
| CCOC(=O)CSc1nnc([C@@H](N)C(C)C)o1 | 2.49 |
| Cc1cnc(C(=O)N2CCN3C[C@H](OCc4cccnc4)C[C@H]3C2)cn1 | 52 |
| CNC(=O)NC(=O)C(C)N1CCC(c2c[nH]c3ccc(OC)cc23)CC1 (stereo not drawn) | 61.5 |
| O=C(NCc1cccnc1)[C@@H]1CC[C@@H]2[C@@H](CCN2c2ncc(F)cn2)O1 | 73 |
| CCN1C[C@@H]2C[C@H](C(=O)Nc3ccccc3)[C@H](C1)O2 | 1.94 |
| CNC(=O)C1CN(Cc2c[nH]cn2)CCN(C2CCOCC2)C1 (stereo not drawn) | 25.6 |
